# In PubChem BioAssay AID485297 (National Center for Advancing Translational Sciences (NCATS), 2010):
# Out of some 320,000 compounds screened, about 9,100 (2.8%) were called active. Inconclusive results (about 3%) are left out. What follows is part of a selection rich in actives, with near analogues and random picks from the rest. Where a call stands in place of a potency, no number is given. Values without a mark were called inactive. Calls come from the whole dose curve; as a rule, active = well fitted activation curve with a large enough effect; inconclusive = small, poorly fitted or top-dose-only effect; inactive = no such curve, though single readings can be large or run the other way.
# Experiment: qHTS Assay for Rab9 Promoter Activators; note: nearly all actives have a fitted effect of over 60% in size
# Details: Huh7 Rab9 promoter-luciferase reporter, luminescence, 24 h; series mostly up to 9.22 µM
# In short: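 Cells were plated at 1500 per well in reduced-serum medium with 10% FBS and left 2 h. Compound in DMSO was then added for 24 h at 37 °C. Reporter signal was read by luminescence after 10 min with luciferase detection reagent.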
# Potency is the fitted concentration of half-maximal effect.
Compound,Potency,"activation, negative = inhibition"
Cc1cccn2c(=O)nc(SCC(=O)NCc3ccccc3Cl)nc12,inactive,
Cc1c(NC(=O)CSCc2ccccc2)cccc1C(=O)O,inactive,
COc1ccc(NC(=O)CSc2nc3ccccc3c(=O)n2C)cc1,inactive,
Cc1nonc1NC(=O)c1oc2ccccc2c1C,inactive,
COc1ccccc1OCC(=O)O/N=C(\N)c1ccccn1,3.16 µM (active),
Cc1ccc(CN2CC(C(=O)N3CCN(S(=O)(=O)c4ccccc4)CC3)CC2=O)cc1 (configuration not stated),inactive,
Cc1ccc2cc3cc(C(=O)N4CCCCCC4)oc3nc2c1,0.631 µM (active),
CCOc1ccc2oc(C(=O)N(CC)CC(=O)Nc3ccc(NC(C)=O)cc3)c(C)c2c1,inactive,
CSc1ccccc1N1CCN(CCCCCC(=O)NC2CCCc3ccccc32)CC1 (configuration not stated),inactive,
Cc1cc(C)nc(N2CCC(C(=O)Nc3ccc4c(c3)OCCO4)CC2)n1,inactive,
CN(CCc1ccccc1)c1ccc([N+](=O)[O-])cn1,inactive,
COCc1c(C(=O)OCC(=O)Nc2ccc(OC(F)F)cc2)oc2ccccc12,inactive,
COn1c(-c2ccc(Cl)cc2Cl)nc2ncccc21,inactive,
Nc1c(N(CCCO)C(=O)C2CCCC2)c(=O)[nH]c(=O)n1Cc1ccccc1,inactive,
Cc1ccc(NC(=O)c2cc(-c3ccccc3O)n[nH]2)cc1C,2.82 µM (active),
CCOC(=O)N1CCN(C(=O)COc2ccc3oc4c(c3c2)CCCC4)CC1,inactive,
Cc1ccc(C(=O)O/N=C(\N)c2ccccn2)cc1Cl,3.16 µM (active),
CC(C)(Oc1ccc(Cl)cc1)C(=O)OCC(=O)NCCc1ccc(S(N)(=O)=O)cc1,inactive,
CC(C)C(=O)Nc1ccc2oc(=O)ccc2c1,inactive,
COc1ccc(NC(=O)CCC(=O)Nc2nnc(C3CCCCC3)s2)cc1,inactive,
Cc1ccc(NC(=O)c2sccc2C)cc1[N+](=O)[O-],1.78 µM (active),
Cc1c([N+](=O)[O-])c(N)nn1C,inactive,
COc1ccc(C2=NN(c3nc4ccccc4s3)C(=O)C2)cc1,inactive,

Compound,Potency,"activation, negative = inhibition"
CCOc1ccc(NC(=O)CN(C)C(=O)CCSc2ccc(F)cc2)cc1OCC,inactive,
COc1ccccc1C(CNC(=O)c1cccc(S(=O)(=O)Nc2ccc(F)cc2)c1)N(C)C (configuration not stated),inactive,
Oc1ccccc1-c1cc(-c2ccc(Cl)cc2)n[nH]1,2.51 µM (active),
CN(CC(=O)Nc1cccc(F)c1)C(=O)CC1CCCC1,inactive,
CC(C)CN(C(=O)CSc1ncnc2sccc12)C1CCS(=O)(=O)C1 (configuration not stated),inactive,
CC(=O)Oc1ccc(-c2nc3c(C)cccc3c(=O)o2)cc1,inactive,
Cc1cc(/C=C2/C(=N)N3C(=NC2=O)SN=C3S(C)(=O)=O)c(C)n1-c1ccccc1,3.55 µM (active),
COCCn1c(C)cc(C(=O)CSc2nnc(C3CC3)n2C2CC2)c1C,inactive,
CC(NC(=O)Nc1ccc2c(c1)OCO2)c1ccncc1 (configuration not stated),inactive,
COc1ccc(-c2nnc3n2CCCCC3)cc1,inactive,
O=[N+]([O-])c1cccc(C2=NCCS2)c1,inactive,
CC(C)(C)c1nnc(N/N=C/c2ccc(O)cc2)n(N)c1=O,inactive,
CCOc1cccc(-n2nnnc2-c2ccc(OC)cc2)c1,inactive,
O=C(Cn1cc(C(=O)c2cccs2)c2ccccc21)NCc1cccs1,inactive,
OC(c1nnc(-c2ccccc2)o1)c1cccs1 (configuration not stated),4.47 µM (active),
O=C(NCc1ccccc1CN1CCCC1)c1cccc(S(=O)(=O)Nc2ccc(F)cc2)c1,inactive,
Cn1c(S(=O)(=O)O)nc2ccccc21,inactive,
C/C(=N\NC(=O)Cc1ccc(Cl)cc1)c1ccccn1,inactive,
COc1ccccc1-c1sc2ccccc2c1-c1ccc(Br)nc1,inactive,
O=C(Nc1ccc(S(=O)(=O)N2CCCCC2)cc1)C1CCN(C(=O)c2ccc(F)cc2)CC1,inactive,
O=S(=O)(NCCc1ccccn1)c1cc(Cl)cc(Cl)c1O,inactive,
CCOC(=O)c1cc(C(C)C)sc1NC(=O)COC(=O)c1nccnc1N,inactive,
O=C(CSC(=S)N1CCOCC1)c1cc(Br)cc(Br)c1O,inactive,

Compound,Potency,"activation, negative = inhibition"
O=C(NCc1cccnc1)c1cccc(-c2cc3ccccc3oc2=O)c1,,-2.68% [at 1.84 µM]
CCN(CC)c1nc(-c2ccccc2)cc(C(F)(F)F)c1C#N,inactive,
CCN(CC)c1ccc(NC(=O)CN2C(=O)NC3(CCc4ccccc43)C2=O)cc1 (configuration not stated),inactive,
CCc1ccc2oc(-c3ccc(N)cc3)nc2c1,0.501 µM (active),
O=C(NCCCN1CCOCC1)c1cc(-c2cccc(O)c2)on1,inactive,
CCNC(=O)c1cccc(NC(=O)C2CC(=O)N(CCc3ccccc3)C2)c1 (configuration not stated),inactive,
O=C(NCc1cccc(Cl)c1)C1=CC=CN2CCS(=O)(=O)N=C12,inactive,
CCCc1ccc(C(=O)COC(=O)CN2C(=O)NC3(CCCCC3C)C2=O)cc1 (configuration not stated),inactive,
CC(=O)Nc1ccc(C(=O)Nc2nc(-c3cc(C)n(Cc4ccccc4)c3C)cs2)cc1,inactive,
NS(=O)(=O)c1ccc(CNC(=O)c2cccc(S(=O)(=O)N3CCc4ccccc43)c2)cc1,inactive,
COc1ccc(S(=O)(=O)N2CCN(CC(=O)NCC3(N4CCOCC4)CCCCC3)CC2)cc1,inactive,
O=C(NNC(=O)C1CCC1)c1ccccc1,inactive,
COc1ccc(NC(=S)N2N=CCC2c2ccccc2)cc1 (configuration not stated),3.16 µM (active),
Cc1ccc(C)c(C(=O)COC(=O)Cn2[nH]c(=O)c3ccccc3c2=O)c1,inactive,
CC(C)OCCCNC(=S)N1CCC(C(=O)c2ccc3c(c2)OCCO3)CC1,inactive,
O=C(Nc1ccc(Br)cn1)c1ccc([N+](=O)[O-])cc1Cl,2.51 µM (active),
O=[N+]([O-])c1cc(S(=O)(=O)NCCc2ccccn2)ccc1Cl,inactive,
CCCCNC(=O)OCCSCCS(=O)(=O)c1ccc(Cl)cc1,inactive,
CCCCc1ccc(NC(=S)N2CCCC(CO)C2)cc1 (configuration not stated),2.82 µM (active),
O=C(NC1CCCC1)c1ccc(Br)s1,inactive,
O=C(Nc1ccc(Sc2ccc(Br)cc2)cc1)c1ccco1,inactive,
Cc1nn(C(C)C(=O)N2CCOCC2)c(=O)c2nn(-c3ccccc3)c(C)c12 (configuration not stated),inactive,
COc1cc2c(cc1OC)/C(=C/C(=O)c1ccc(NC(C)=O)cc1)NCC2,inactive,

Compound,Potency,"activation, negative = inhibition"
O=C(c1ccc(F)cc1)N1CCCC(c2nc(-c3cccs3)no2)C1 (configuration not stated),inactive,
CC(=O)Nc1ccc(S(=O)(=O)Nc2ccc(N3CCOCC3)c(F)c2)cc1,inactive,
Fc1ccc(COc2cccc(-c3n[nH]c(=S)o3)c2)cc1,inactive,
CCN(CC(=O)Nc1ccc(OC)cc1)C(=O)c1ccc(=O)n(Cc2ccccc2)n1,inactive,
CCn1c(SCC(=O)Nc2nccs2)nnc1-c1ccncc1,inactive,
O=C(NCCOc1ccccc1)c1ccccc1,0.708 µM (active),
CCOC(=O)/C(C#N)=C/c1ccc(N2CCCCC2)cc1,3.16 µM (active),
Cn1c(CC(=O)Nc2ccccc2)nnc1SCC(=O)c1ccccc1,inactive,
Cc1ccc2c(c1)C1CN(C)CCC1N2S(=O)(=O)c1cccc(F)c1 (configuration not stated),inactive,
COc1ccc(CCNC(=O)CSc2nnc(CNC(=O)c3cccs3)o2)cc1OC,inactive,
CN1CCN(S(=O)(=O)c2cccc(C(=O)Nc3cccc(S(N)(=O)=O)c3)c2)CC1,inactive,
Cn1c(=O)n(Cc2ccco2)c(=N)c2c3c(sc21)CCCC3,inactive,
Cc1ccc(-c2nc3c(cnn3-c3ccccc3)c(=O)o2)cc1,inactive,
Nc1nc(COC(=O)CCC(=O)c2ccc(Cl)cc2)nc(Nc2ccccc2)n1,inactive,
CCOc1ccc(NC(=O)c2cccc3c2C(=O)N(CC2CCCO2)C3)cc1 (configuration not stated),inactive,
CC1(C)O[C@@H]2[C@H](O1)[C@@H](COS(=O)(=O)O)O[C@H]2n1cnc2c(=O)[nH]cnc21,inactive,
COc1ccc(-c2noc(CCCC(=O)NC3CCCC3)n2)cc1OC,inactive,
Cc1cnc(NC(=O)C2CCCC2)s1,inactive,
N/C(=N\OC(=O)c1cc(-c2ccccc2)nc2ccccc12)c1ccncc1,inactive,
COc1cccc(NC(=O)CN(C)C(=O)c2cc(C3CC3)nn2-c2ccccc2)c1,inactive,
NC(=O)COC(=O)/C=C/c1ccc2ccccc2n1,inactive,
O=C(Nc1ccccc1)Nc1nc2ccccc2s1,1.12 µM (active),
C=CCSc1ccc(S(=O)(=O)N2CCN(C)CC2)cn1,inactive,

Compound,Potency,"activation, negative = inhibition"
COCCN(C(=O)CC1CCCCC1)c1c(N)n(CC(C)C)c(=O)[nH]c1=O,inactive,
O=C(CSc1nc2ccccc2[nH]1)Nc1nc(-c2ccccc2)c(-c2ccccc2)o1,inactive,
Cc1ccc(C(=O)CSc2nc3ccccc3c(=O)n2N)o1,3.55 µM (active),
COc1cc2ccccc2cc1C(=O)Nc1ccc(NC(=O)c2cccs2)cc1,inactive,
O=S(=O)(c1cccc(S(=O)(=O)N2CCC(n3nnc4ccccc43)CC2)c1)N1CCCCC1,inactive,
COc1cc(CC(=O)NCc2cccs2)cc(OC)c1OC,inactive,
O=C(O)C1CCN(C(=O)OCc2ccccc2)CC1,4.47 µM (active),
O=C(N/C(=C\c1ccc([N+](=O)[O-])cc1)C(=O)N1CCOCC1)c1cccc(Br)c1,inactive,
CC(C)C(=O)Nc1ccc(C(=O)NNC(=O)c2cccs2)cc1,inactive,
COc1ccc(Cl)cc1NC(=O)CN(C)C(=O)c1ccc2n[nH]nc2c1,inactive,
COc1cc2c(cc1OC)C(=O)NCC(C)(C)O2,inactive,
CCOC(=O)c1sc(NC(=O)C2CSC3(C)CCC(=O)N23)nc1C (configuration not stated),inactive,
Cc1ccc(N/N=C2\COC(C)(C)CC2=O)cc1,3.16 µM (active),
Cn1c(N)c(C(=O)COC(=O)/C=C/c2cccc(C(F)(F)F)c2)c(=O)n(C)c1=O,inactive,
Cc1cc(C(=O)COC(=O)CCCN2C(=O)c3ccccc3C2=O)c(C)n1C,inactive,
Fc1ccc2nc(N3CCCCC3)sc2c1,0.891 µM (active),
Cc1ccsc1C(=O)N/N=C/c1ccc([N+](=O)[O-])cc1,3.55 µM (active),
COc1cccc(C(=O)Nc2cc3c(cc2Br)OCCCO3)c1,2.82 µM (active),
Nc1cc(N)nc(SCC(=O)Nc2cccc(S(=O)(=O)N3CCCCC3)c2)n1,inactive,
Cc1noc(C)c1-c1ccc2ncnc(NC(C)c3ccco3)c2c1 (configuration not stated),inactive,
